Screens (PubChem BioAssay)
LYPLA2 inh = LYPLA2 inhibitors, primary screen, counter-screen for PME1 inhibitor project, biochemical, fluorescence polarization, FP-Rh probe ABPP. Acyl-protein thioesterase 2 (Homo sapiens), O95372. recombinant LYPLA2. inhibition, % at 5.9 µM. actives 0.38% (n = 320,000). AID 2177, 2009;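 active = inhibition above the screen-wide mean plus 3 SD, limit set per campaign, cut at about 26% in these data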;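 note: 0% = LYPLA2 with DMSO and 100% = wells lacking LYPLA2 enzyme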
Target sequence (O95372 whole entry, looked up): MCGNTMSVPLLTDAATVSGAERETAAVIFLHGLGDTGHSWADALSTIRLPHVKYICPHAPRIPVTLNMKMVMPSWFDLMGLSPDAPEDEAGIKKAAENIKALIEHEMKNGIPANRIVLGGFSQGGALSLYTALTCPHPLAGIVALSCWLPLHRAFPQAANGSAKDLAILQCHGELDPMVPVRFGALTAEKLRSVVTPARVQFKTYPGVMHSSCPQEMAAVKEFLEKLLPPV
p97 inhibitor = inhibitors of human p97 ATPase, primary screen, biochemical. Transitional endoplasmic reticulum ATPase (Homo sapiens), P55072. inhibition, % at 8 µM. actives 0.42% (n = 220,000). recombinant p97 ATPase, Kinase-Glo ATP luminescence, 3 h; in the data active = inhibition above about 15%;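 note: 0% = DMSO vehicle and 100% = wells lacking enzyme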
LYPLA1 counter = LYPLA1 inhibitors, primary screen, counter-screen for PME1 inhibitor project, biochemical, fluorescence polarization, FP-Rh probe ABPP. inhibition, % at 5.9 µM. actives 0.16% (n = 320,000). recombinant LYPLA1;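 active = inhibition above the mean of all tested compounds plus 3 SD, set per campaign, cut at about 14% in these data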;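 note: inhibitors block serine hydrolase probe labeling of LYPLA1 so polarization falls; 0% = enzyme with DMSO and 100% = wells lacking LYPLA1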
Target sequence (O75608 whole entry, looked up): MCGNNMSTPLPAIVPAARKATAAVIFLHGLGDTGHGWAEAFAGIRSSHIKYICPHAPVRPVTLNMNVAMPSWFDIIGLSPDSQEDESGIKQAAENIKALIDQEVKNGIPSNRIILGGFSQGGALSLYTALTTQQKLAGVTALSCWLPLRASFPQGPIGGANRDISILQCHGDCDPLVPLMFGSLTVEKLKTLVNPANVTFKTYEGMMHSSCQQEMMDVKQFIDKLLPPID
DTT redox prof = compounds producing H2O2 with reducing agent – biochemical, NIH compound library profiling, artefact control for MLSCN library redox annotation, primary screen | DTT-dependent redox cycling H2O2, phenol red/HRP absorbance; 100% = 100 µM peroxide control, 0% = buffer | activation, % at 10 µM | actives 0.03% (n = 200,000);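 active = activation of at least 50% relative to the plate's high and low controls in the primary single-dose screen; inactive = activation below 50%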;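 note: compound incubated with DTT at 0.8 mM final as the reducing agent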
p97 confirm = p97 ATPase inhibitors, retest, confirmation, biochemical; AID 1517, 2009; shares compounds with p97 inhibitor; actives 44% (n = 760); recombinant p97 ATPase, Kinase-Glo ATP luminescence; inhibition, % at 8 µM;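 active = percent inhibition of p97 ATPase above a set limit, the primary screen's mean plus 3 SD, cut at about 15% in these data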;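 note: 0% = DMSO wells and 100% = wells lacking p97 protein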
Active calls of the source: *. This is a sample that favours compounds with a hit; in the whole collection about 0.74% have one here.

Screening COC(=O)C(CC(=O)O)NCc1ccco1 (centres undefined) returned LYPLA2 inh 2, p97 inhibitor 8 and LYPLA1 counter -3.
C/C(CC(=O)Nc1c(C)cc(C)cc1C)=N\NC(=O)c1cnccn1 was read as LYPLA2 inh 1, p97 inhibitor -2, LYPLA1 counter -1 and DTT redox prof 0.
`CC(C)(C)c1ccc(C(=O)NCC(=O)NCc2ccccn2)cc1` gave LYPLA2 inh 5 and LYPLA1 counter 0.
For COc1ccc(C2N(c3ccc4c(c3)OCCO4)C(=O)C2(F)F)cc1OC (centres undefined) the results were LYPLA2 inh -3, p97 inhibitor -1 and LYPLA1 counter -3.
For NC1=NC2(CCCCC2)N(c2cccc(Cl)c2)C(N)=N1 the results were LYPLA2 inh 3, p97 inhibitor 25*, LYPLA1 counter 0, DTT redox prof 0 and p97 confirm 2.
`C#CCOCCOCCOCCNc1nc(N2CCN(C(=O)[C@H]([C@@H](C)CC)n3cc([C@@H](N)Cc4ccc(O)cc4)nn3)CC2)nc(N2CCN(C(=O)[C@H]([C@@H](C)CC)n3cc([C@@H](N)CC(C)C)nn3)CC2)n1` gave LYPLA2 inh 4, p97 inhibitor 18*, LYPLA1 counter 4, DTT redox prof 0 and p97 confirm 9.
For CN(C)S(=O)(=O)c1ccc(Cl)c(C(=O)Nc2ccc(S(=O)(=O)N3CCOCC3)cc2)c1 the results were LYPLA2 inh 23 and LYPLA1 counter 2.
Cc1ccccc1/C=N/Nc1nc2ccccc2[nH]1 was read as LYPLA2 inh 1, p97 inhibitor 3, LYPLA1 counter 1 and DTT redox prof -1.
For CCOC(=O)c1[nH]c2ccc(Br)cc2c1NC(=O)CCN1CCCC(C)C1 (centres undefined) the results were LYPLA2 inh -2, p97 inhibitor 17*, LYPLA1 counter -2, DTT redox prof 1 and p97 confirm -1.
For O=C(Nc1ccccc1OC(F)F)c1ccccc1 the results were LYPLA2 inh -3, p97 inhibitor 16*, LYPLA1 counter -1, DTT redox prof 0 and p97 confirm 9.
`COCCn1c(=NC(=O)c2ccc(S(=O)(=O)N3CCc4ccccc4C3)cc2)sc2cc(S(N)(=O)=O)ccc21` gave LYPLA2 inh -70, p97 inhibitor 5, LYPLA1 counter -34 and DTT redox prof 0.
For COc1ccc([C@H]2CC(=O)C=C(c3ccc(F)cc3OCc3ccccc3)C2)cc1 the results were LYPLA2 inh -6 and LYPLA1 counter 0.
For CCCCc1ccc(NC(=O)CSc2nc(=O)n(CCN(CC)CC)c3c2CCC3)cc1 the results were LYPLA2 inh 4 and LYPLA1 counter -2.
For Cc1ccc2nc(/C(C#N)=C\c3ccc([N+](=O)[O-])o3)[nH]c2c1 the results were LYPLA2 inh -11, p97 inhibitor 16*, LYPLA1 counter -5, DTT redox prof -8 and p97 confirm 32*.
Screening CCCCn1nc2cc(C(=O)NCc3cc(C(F)(F)F)cc(C(F)(F)F)c3)ccc2c1OC returned LYPLA2 inh -3, p97 inhibitor -1, LYPLA1 counter 0 and DTT redox prof -3.
For COCC1CCCCN1Cc1cn[nH]c1-c1ccc2cc(OC)ccc2c1 (centres undefined) the results were LYPLA2 inh -1, p97 inhibitor 17*, LYPLA1 counter -1, DTT redox prof 0 and p97 confirm 6.
`CC1Oc2ccccc2N(CC(=O)NC2CCCCC2)C1=O` (centres undefined) gave LYPLA2 inh -3 and LYPLA1 counter 1.
Cc1cc(OC(=O)c2ccc(S(=O)(=O)N3CCCCC3)cc2)c([N+](=O)[O-])c(=O)[nH]1 was read as LYPLA2 inh 1, p97 inhibitor 15*, LYPLA1 counter 1, DTT redox prof -9 and p97 confirm 4.
For CC(=O)Nc1ccc2ccccc2c1 the results were LYPLA2 inh 3, p97 inhibitor -2, LYPLA1 counter 0 and DTT redox prof 0.
`COCCOC(=O)C(CC(=O)O)NCc1ccco1` (centres undefined) gave LYPLA2 inh 1, p97 inhibitor 16*, LYPLA1 counter -4 and p97 confirm 2.
For Cc1cc(SCC(=O)NC2(C#N)CCCCC2)nc2c(C)cccc12 the results were LYPLA2 inh 2 and LYPLA1 counter 1.
`CC(C)Nc1ccc(Nc2ccnc3cc4ccccc4cc23)cc1` gave LYPLA2 inh 7, p97 inhibitor 29*, LYPLA1 counter 0 and p97 confirm 33*.
`Cc1ccc(OCCn2cnc3cc([N+](=O)[O-])ccc3c2=O)cc1` gave LYPLA2 inh -2, p97 inhibitor -6, LYPLA1 counter -3 and DTT redox prof -2.
COc1ccc(-c2cc(C(=O)N3CCCC3)no2)cc1OC was read as LYPLA2 inh 0 and LYPLA1 counter 3.
`CN(C)c1ccc(/C=C2\C(=N)N3C(=NC2=O)Sc2cc(S(C)(=O)=O)ccc23)cc1` gave LYPLA2 inh -1, p97 inhibitor 7 and LYPLA1 counter -5.
For Cc1cc(=O)n(C2CCS(=O)(=O)C2)[nH]1 (centres undefined) the results were LYPLA2 inh -4, p97 inhibitor 24*, LYPLA1 counter -1, DTT redox prof 0 and p97 confirm 6.
Screening CC(C)CNC(=O)COC(=O)c1cc(S(=O)(=O)N2CCCCC2)ccc1N1CCOCC1 returned LYPLA2 inh -6, p97 inhibitor 4, LYPLA1 counter 2 and DTT redox prof 0.
NC(=O)c1csc(-c2ccncc2)n1 was read as LYPLA2 inh -2, p97 inhibitor 2, LYPLA1 counter 0 and DTT redox prof 2.
`CCC(=O)Nc1cccc(-c2cn3ccsc3n2)c1` gave LYPLA2 inh -5, p97 inhibitor 15*, LYPLA1 counter -1, DTT redox prof 0 and p97 confirm 10.
Screening O=C(Oc1cccc(Nc2ncnc3ccccc23)c1)c1ccccc1Cl returned LYPLA2 inh -77, p97 inhibitor 16*, LYPLA1 counter -33, DTT redox prof -1 and p97 confirm 25*.
CCOC(=O)c1c(N)n(CCOC(=O)c2cccs2)c2nc3ccccc3nc12 was read as LYPLA2 inh -6, p97 inhibitor 21*, LYPLA1 counter -1, DTT redox prof 1 and p97 confirm 7.
For S=c1[nH]nc(C2CC2)n1Cc1ccccc1 the results were LYPLA2 inh 4, p97 inhibitor 50*, LYPLA1 counter 4, DTT redox prof -4 and p97 confirm 9.
Screening Nc1cc(-c2ccncc2)c[nH]c1=O returned LYPLA2 inh 6, p97 inhibitor 23*, LYPLA1 counter 5, DTT redox prof 1 and p97 confirm 5.
Screening O=C(COc1ccccc1F)NCC(c1ccc(F)cc1)N1CCOCC1 (centres undefined) returned LYPLA2 inh -2 and LYPLA1 counter 0.
`Cc1ccc(C)c(N2CCN(C(=O)CCS(=O)(=O)c3ccc4c(c3)oc(=O)n4C)CC2)c1` gave LYPLA2 inh -5 and LYPLA1 counter 0.
